Source: PubChem BioAssay (EPA / NIEHS)
Active and inactive are the calls of the source. How the source made its calls: active means hit-call score of the fitted dose curve at least 0.9, where 1 is the maximum; inactive means score below 0.9.

Experiment: APR_HepG2_CellCycleArrest_24hr: Apredica 24-hour HepG2 Assay for Cell Cycle Arrest (AID 2282905);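 further: cell cycle arrest scored as ratio of 2N to 4N nuclear DNA content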
Conditions: imaging, actives raise or lower the signal
Method in brief: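 Cell cycle arrest is scored from nuclear DNA content measured by high-content imaging of Hoechst 33342-stained HepG2 cells following 24-hour treatment at ten concentrations up to 200 uM, with DMSO as baseline.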

Structure (SMILES)	outcome	AC50
O=C(O)c1ccc2c(c1)nc(C(=O)NC1CCN(C3CC3)CC1)n2Cc1cc(-c2ccc(Cl)s2)on1	inactive	–
C=CN1CCCC1=O	inactive	–
Nc1ccn([C@@H]2O[C@H](CO)[C@@H](O)[C@@H]2O)c(=O)n1	–	0.0387 µM (active)
COCc1nnc(-c2ccc[n+]([O-])c2)n1-c1c(Cl)c(Cl)cc2[nH]c(=O)c(=O)[nH]c12	inactive	–
C=CCc1cc(S(=O)(=O)c2ccc(O)c(CC=C)c2)ccc1O	–	32 µM (active)
NC(N)=O	inactive	–
O=c1[nH]cnc2c1ncn2[C@H]1CC[C@@H](CO)O1	inactive	–
CCCCCCCCCCCCCCO	–	162 µM (active)
CCCCC(CC)C(=O)OCCOCCOCCOC(=O)C(CC)CCCC (stereo not drawn)	inactive	–
CC[C@H](C)C(=O)O[C@H]1C[C@H](O)C=C2C=C[C@H](C)[C@H](CC[C@@H](O)C[C@@H](O)CC(=O)O)[C@H]21	inactive	–
OC[C@H]1O[C@@](CO)(O[C@H]2O[C@H](CO)[C@@H](O)[C@H](O)[C@H]2O)[C@@H](O)[C@@H]1O	inactive	–
c1ccc2c(c1)-c1cccc3c1c-2cc1ccccc13	inactive	–
CCc1cccc(CC)c1N	inactive	–
